# Source: PubChem BioAssay (NCATS)
# Results filed as inconclusive are left out. A call without a number means that no potency is given here. Activity calls are given as the source filed them. Calls follow the shape of the dose curve; as a rule, active = well fitted inhibition curve with a large enough effect; inconclusive = small, poorly fitted or top-dose-only effect; inactive = flat fitted curve, though single readings scatter.
# Experiment: qHTS to identify inhibitors of the type 1 interferon - major histocompatibility complex class I in skeletal muscle: primary screen against the NCATS Pharmaceutical Collection (AID 1347407);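 also: luminescence of HiBiT knocked into endogenous HLA-B as interferon-induced MHC class I level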
# Conditions: human skeletal muscle cells, IFN-b-induced MHC-I HiBiT luminescence, 24 h; series mostly up to 45.9 µM
# Outline: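 HLA-B HiBiT myoblasts, dexamethasone-free growth medium + 4 ng/ml IFN-b; compounds pinned 1 h after seeding, […] from 46 uM; 24 h, 37 C, 5% CO2; lytic HiBiT detection, 10 min RT, luminescence.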
row,SMILES,Potency
1,C[C@]12CCC(=O)C=C1C=C[C@@H]1[C@@H]2CC[C@@]2(C)[C@H]1CC[C@@]21CCC(=O)O1,inactive
2,Nc1ccc(C(=O)NCC(=O)O)cc1,inactive
3,OC1C(O)C(O)C(O)C(O)C1O (stereo not drawn),inactive
4,CCN(CC)CCNC(=O)COc1ccc(OC)cc1,inactive
5,COc1ccc(CCN(C)CCCN2CCc3cc(OC)c(OC)cc3CC2=O)cc1OC,inactive
6,CN(C)CCN1C(=O)c2ccccc2N(C)c2ccccc21,inactive
7,CCOC(=O)[C@@](C)(N)Cc1ccc(O)c(O)c1,inactive
8,COC(=O)C(c1ccccc1Cl)N1CCc2sccc2C1 (stereo not drawn),inactive
9,Cc1cccc(C)c1NC(=O)CN1CCCC1,inactive
10,CCO[C@@H]1O[C@H](C(COCc2ccccc2)OCc2ccccc2)[C@H](OCc2ccccc2)[C@H]1O (stereo partly drawn),inactive
11,CCCCCCCCCCCCCCCC(=O)O,inactive
12,CCCCCCCC/C=C\CCCCCCCCN,inactive
13,CN1CCN(c2c(F)cc3c(=O)c(C(=O)O)cn4c3c2SCC4)CC1,inactive
14,CCCCCCCCCCC[C@@H](C[C@@H]1OC(=O)[C@H]1CCCCCC)OC(=O)[C@H](CC(C)C)NC=O,inactive
15,COc1cc(C)nc(-n2nc(C)cc2OC)n1,inactive
16,CCC(Cc1c(I)cc(I)c(N)c1I)C(=O)O (stereo not drawn),inactive
17,Cc1cccc(C)c1NC(=O)CN1CCCCCC1,inactive
18,COc1ccc2c(c1)c1c3n2CCN(C)C3=NCC1,inactive
19,CCc1ccc(C(=O)C(C)CN2CCCCC2)cc1 (stereo not drawn),inactive

row,SMILES,Potency
1,CN(C)CCOC(c1ccc(Cl)cc1)c1ccccn1 (stereo not drawn),inactive
2,NCc1ccccc1Sc1ccccc1CO,inactive
3,O=C(Nc1cccc(C2=NCCN2)c1)Nc1cccc(C2=NCCN2)c1,inactive
4,COc1ccccc1N1CCN(CCCCNC(=O)c2ccc(-c3ccc(C(C)=O)cc3)cc2)CC1,inactive
5,Cc1cc(-c2ccccc2)nnc1NCCN1CCOCC1,inactive
6,Cn1c(=O)c2[nH]c(Br)nc2n(C)c1=O,inactive
7,CC(=O)NCCCCCC(=O)O,inactive
8,c1ccc(CC2=NCCN2)cc1,inactive
9,COc1cc(N)c(Cl)cc1C(=O)NC1CCN(Cc2ccccc2)CC1,inactive
10,C[C@@H](O)[C@H]1C(=O)N2C(C(=O)O)=C([C@H]3CCCO3)S[C@H]12,inactive
11,c1ccc(-c2nc[nH]c2-c2ccccc2)cc1,inactive
12,CC1CCc2c(N3CCC(O)CC3)c(F)cc3c(=O)c(C(=O)O)cn1c23 (stereo not drawn),inactive
13,CCOc1ccc(NC(C)=O)cc1,inactive
14,C[N+]1(CC2COC(c3ccccc3)(C3CCCCC3)O2)CCCCC1 (stereo not drawn),inactive
15,O=C(CCN1CCN2CCCC2C1)N1c2ccccc2Sc2ccc(Cl)cc21 (stereo not drawn),inactive
16,CN1CCc2cccc3c2[C@H]1Cc1ccc(O)c(O)c1-3,inactive
17,NC(=O)c1ccccc1O,inactive
18,COc1ccc(/C=N/NC(=O)c2ccncc2)cc1OC,inactive
19,NC(=S)N/N=C/c1cccnc1,inactive
